Reference: PubChem BioAssay AID504803 (The Scripps Research Institute Molecular Screening Center, 2011)
Out of some 340,000 compounds screened, about 1,700 (0.5%) were called active. The sample as a whole holds a higher share of actives than the screen did. A number with no mark means an inactive call. Rule as the data show it: active = inhibition above about 36%; inactive = the rest.

Target: Serine protease HTRA1 (Homo sapiens) (UniProt Q92743)
Experiment: HTRA1 serine protease inhibitors, primary screen, biochemical, fluorescence polarization, HTS (AID 504803);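 also: 0% = enzyme with DMSO and 100% = wells lacking enzyme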
Conditions: recombinant HTRA1, FP-rhodamine activity-based probe, at 5.96 µM, stronger effect = higher value

Chain of Serine protease HTRA1 (Homo sapiens) (Q92743 whole entry, looked up): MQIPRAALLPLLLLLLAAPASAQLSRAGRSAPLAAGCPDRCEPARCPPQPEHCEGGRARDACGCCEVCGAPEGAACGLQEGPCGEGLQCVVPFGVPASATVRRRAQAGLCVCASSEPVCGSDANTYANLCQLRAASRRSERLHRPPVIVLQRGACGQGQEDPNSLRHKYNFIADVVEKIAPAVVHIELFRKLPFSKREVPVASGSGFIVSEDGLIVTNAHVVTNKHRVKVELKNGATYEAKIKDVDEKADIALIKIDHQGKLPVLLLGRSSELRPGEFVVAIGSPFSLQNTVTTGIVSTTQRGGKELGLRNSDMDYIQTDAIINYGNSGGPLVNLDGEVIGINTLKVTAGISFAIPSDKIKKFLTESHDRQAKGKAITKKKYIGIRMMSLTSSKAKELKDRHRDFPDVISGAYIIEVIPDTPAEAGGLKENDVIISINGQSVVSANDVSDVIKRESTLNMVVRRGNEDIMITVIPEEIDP

Row | Compound | inhibition
1 | CN(C)c1ccc(N/C=C/C(=O)C(F)(F)F)cc1 | 38.7% (active)
2 | O=C(NCc1nnnn1-c1ccc(Cl)cc1)c1ccc([N+](=O)[O-])o1 | 2.97%
3 | CC(C)(C)c1nnc(NC(=O)C2c3ccccc3Oc3ccccc32)s1 | -41.3%
4 | Cc1cccc(N2CCN(c3ccc(NC(=O)/C=C\C(=O)O)cc3)CC2)c1 | 52% (active)
5 | CCOC(=O)C=Cc1ccc(C(=O)OCC)[nH]1 | 0.68%
6 | CC(=O)c1ccc(N2CCN(C(=O)CCc3ccccc3)CC2)cc1 | 2.82%
7 | Cc1cc(C(=O)N/N=C/c2ccc(O)c([N+](=O)[O-])c2)c(C)n1-c1ccc(F)cc1 | 45.1% (active)
8 | CCCn1c(C)cc(-c2csc(NC(=O)CCc3nc4ccccc4c(=O)[nH]3)n2)c1C | -3.91%
9 | COc1ccc(NC(=O)N(C)C[C@H]2Oc3ncc(C#C[C@@H](C)O)cc3C(=O)N([C@H](C)CO)C[C@H]2C)cc1 | 6%
10 | C=CCOc1ccccc1CNn1c(C)n[nH]c1=S | 3.58%
11 | O=[N+]([O-])c1ccc(C(S(=O)(=O)Cc2ccccc2)S(=O)(=O)Cc2ccccc2)cc1 | -1.31%
12 | COCOCCn1cc(CN2CCS(=O)(=O)N(Cc3ccc(-c4ccc(OC)cc4)cc3)C(CC(C)C)C2=O)nn1 (configuration not stated) | -16.7%
13 | Cc1ccc(/C=N/NC(=O)c2cc3ccccc3cc2O)o1 | 50.2% (active)
14 | CC(C)CCOc1ccc(C(=O)Nc2cc(S(=O)(=O)N3CCOCC3)ccc2N2CCOCC2)cc1 | -7.89%
15 | O=C(Cc1ccc(Cl)cc1)NC(=S)Nc1ccccc1O | -31.1%
16 | O=C(NCc1ccccc1)C1CNCC(C(=O)NCc2ccccc2)C1 (configuration not stated) | 0.67%
17 | CCCc1cc(-c2n[nH]c(=S)n2Cc2ccccc2)cs1 | -3.06%
18 | CCOC(=O)C1=C(O)/C(=C/c2cc(C)n(-c3ccccc3)c2C)N=C1C | 20.9%
19 | COc1ccc(Br)cc1/C=N/Nc1ccc(S(=O)(=O)Nc2ccccc2C(=O)O)cc1[N+](=O)[O-] | -2.73%
20 | CCOc1ccc(CCNC(=O)COC(=O)c2ccc(C)c(S(=O)(=O)N3CCOCC3)c2)cc1OCC | -2.04%
21 | CSC(=S)N/N=C/c1c[nH]c2ccccc12 | 48.9% (active)
22 | COc1ccc(Nc2ccc3ccccc3c2)cc1 | 24.9%

Row | Compound | inhibition
23 | CC(=O)Oc1cccc(N2C(=O)CC(Nc3ccc(N4CCOCC4)cc3)C2=O)c1 (configuration not stated) | 51.5% (active)
24 | COc1cccc2c(O)cc(=O)n(C)c12 | -0.49%
25 | Cc1c(NC(=O)COC(=O)/C=C/c2cccc(F)c2)c(=O)n(-c2ccccc2)n1C | -0.4%
26 | CNC(=S)NNC(=O)c1cccn(Cc2ccccc2)c1=O | 3.18%
27 | CCN(CC)C(=O)C1=C(C)N(Cc2ccc(F)cc2)C(=O)C(CC(=O)NC2CCCC2)C1 (configuration not stated) | 1.89%
28 | Cc1ccc(C(=O)NC(C)C(c2cccs2)N2CCOCC2)cc1C (configuration not stated) | 1.64%
29 | Oc1ccc(C2Nc3cccc4cccc(c34)N2)cc1 | 22.9%
30 | COc1ccc2c(c1)CCCO[C@]21O[C@H](CCO)C[C@H](O)[C@H]1O | -2.62%
31 | N#Cc1ccsc1NC(=O)CN1CCN(S(=O)(=O)c2cc(Cl)ccc2Cl)CC1 | -36.8%
32 | Cc1ccc(CCNC(=O)CN2C(=O)CSc3ccc(S(=O)(=O)N4CCOCC4)cc32)cc1 | -3.89%
33 | COc1cccc(/C=N/Nc2ccc(S(=O)(=O)Nc3ccccc3C(=O)O)cc2[N+](=O)[O-])c1O | 40.5% (active)
34 | CN1OC[C@@H]2CN[C@H](c3ccc(-c4ccccc4)cc3)C[C@@H]21 | -1.81%
35 | NS(=O)(=O)c1ccc(CNC(=O)c2cc(S(=O)(=O)N3CCOCC3)ccc2N2CCCC2)cc1 | 0.13%
36 | COc1cc(C(=O)OCCCN2CCOCC2)cc(OC)c1OC | -2.46%
37 | COc1ccc(NS(=O)(=O)c2cc(NC(=O)CC(=O)c3ccc([N+](=O)[O-])cc3)ccc2C)cc1 | 45.4% (active)
38 | Cc1ccc(C(=O)N[C@H](C(=O)N2CCN(c3ncccn3)CC2)C(C)C)cc1 | 5.28%
39 | CCCCN1C(=O)C(CC(=O)NCc2cccs2)CC(C(=O)N2CCOCC2)=C1C (configuration not stated) | 1.73%
40 | Cc1cc(-c2csc(N)n2)c(C)n1Cc1ccccc1 | 37.6% (active)
41 | C[C@H]1CN([C@@H](C)CO)C(=O)CCCn2nncc2CO[C@@H]1CN(C)Cc1ccc(Oc2ccccc2)cc1 | -3.08%
42 | Cc1cc(Cl)ccc1C(=O)C1CCCN(C(=O)c2ccc3c(c2)OCO3)C1 (configuration not stated) | -4.58%
43 | C[C@H]1CN([C@@H](C)CO)C(=O)c2cc(C3=CCCCC3)cnc2O[C@@H]1CN(C)C(=O)Cc1ccccc1 | -0.1%
44 | O=C(c1cc(S(=O)(=O)N2CCOCC2)ccc1Cl)N1CCOCC1 | 2.81%

Row | Compound | inhibition
45 | O=C1CSC(=S)N1/N=C/c1ccc(O)c([N+](=O)[O-])c1 | 13.7%
46 | COc1cc(C)c(CN2CCN(C(=O)CCC(=O)c3ccc(C)s3)CC2)cc1OC | 6.95%
47 | C[C@@H]1CN([C@@H](C)CO)C(=O)CCCn2nncc2CO[C@H]1CN(C)C(=O)Nc1ccc(C(F)(F)F)cc1 | -1.93%
48 | CCN(CC)c1ccc(/C=N/NC(=O)c2cnccn2)c(O)c1 | 11.4%
49 | CCC(CO)Oc1cc(NC(=O)c2cccc3ccccc23)c2ncn(C(C)C)c2c1 (configuration not stated) | -25%
50 | CCN1CCCC1CNC(=O)c1ccc2c(c1)NC(=O)/C(=C\c1ccccc1F)S2 (configuration not stated) | -43.1%
51 | Cc1cc(C(=O)COC(=O)C2CC2)c(C)n1-c1ccc(F)cc1 | 4.47%
52 | COc1ccc(C(=O)c2oc3ccc(Br)cc3c2NC(C)=O)cc1 | -1.73%
53 | CCOC(=O)NNc1cc(C(F)(F)F)ccn1 | -0.2%
54 | Cc1cc(Nc2ccccc2)n(C(=O)c2ccc(N)cc2)n1 | -10.8%
55 | Cc1ccc(NC(=O)CCNC(=O)c2ccc([N+](=O)[O-])cc2)cc1S(=O)(=O)N1CCOCC1 | 3.34%
56 | Cc1ccc(-c2ccc(CN3C(C(C)C)C(=O)N(Cc4cn(CCC5OCCO5)nn4)CCS3(=O)=O)cc2)cc1 (configuration not stated) | -29.6%
57 | CC(C)/C=N/NC(=O)c1cc(Br)ccc1O | 6.13%
58 | Nc1cc(=O)c2[nH]cnc2[nH]1 | -44.6%
59 | CC(C)n1cnc2c(NCc3ccccc3)cc(OCC3CCN(C)CC3)cc21 | 40.1% (active)
60 | COc1ccc(-c2csc(Nc3cccc(C)n3)n2)cc1OC | 13.4%
61 | O=C1c2ccccc2C(=O)c2c1cccc2N1CCN(Cc2ccccc2)CC1 | 62% (active)
62 | CCCCCNC(=O)C1c2ccccc2Oc2ccccc21 | 0.55%
63 | Cn1c(CCN2CCN(c3ccccn3)CC2)nc2cc(NS(=O)(=O)c3ccc(F)cc3)ccc21 | -0.52%
64 | O=C(CCCN1C(=O)C(c2ccccc2)Oc2cccnc21)Nc1ccccc1Br (configuration not stated) | -5.83%
65 | CCc1nc2c(=O)[nH]cnc2o1 | 5.91%
66 | CC1=C(C(=O)N2CCOCC2)CC(CC(=O)NCc2cccc3ccccc23)C(=O)N1CCC1=CCCCC1 (configuration not stated) | -3.43%

Row | Compound | inhibition
67 | Cc1cc(/C=N/NC(=O)CC2(C)OCCO2)c(C)n1-c1ccc(Cl)c(Cl)c1 | 2.74%
68 | Cc1cc2c3ccccc3[nH]c(=O)n2n1 | -0.09%
69 | Cc1nc2ccccc2nc1CC(O)(c1ccccc1)c1ccccc1 | -14.1%
70 | CC(=O)N/N=C(\C)c1ccc(Br)cc1Br | 2.26%
71 | Clc1ccc(C2=CSC3=Nc4cccc5cccc(c45)N23)cc1 | 44.2% (active)
72 | O=C(CN1CCN(Cc2ccccc2)CC1)NC(c1ccccc1)c1ccccc1 | -2.99%
73 | CC[C@@H]1Cc2cc(O)ccc2C2=C1c1ccc(O)cc1C[C@H]2CC | 44.3% (active)
74 | CCc1cccc(CC)c1N1C(=O)CC(Sc2ccccc2N)C1=O (configuration not stated) | 2.44%
75 | O=C(O)C1=C(C(=O)O)C2CCC1C2 | 9.01%
76 | CC(C)CC1C(=O)N(Cc2cn(CC3CCCCC3)nn2)CCS(=O)(=O)N1Cc1ccc(-c2ccc(Cl)cc2)cc1 (configuration not stated) | -45.3%
77 | Cc1ccc(Nc2ccccc2N)cc1 | 47.8% (active)
78 | Cn1nc(N)c2ncc(C(Cl)(Cl)Cl)nc21 | -0.52%
79 | CC(=O)Nc1ccc(S(=O)(=O)Nc2ccc(N3CCCCC3)cc2)cc1 | 52.4% (active)
80 | NNc1cccc(C=Cc2ccccc2)cc1=O | 61.4% (active)
81 | CN(Cc1c(F)cccc1Cl)C(=O)COC(=O)Cn1cnc2ccccc2c1=O | 2.48%
82 | CCOC(=O)Cc1ncccc1C(=O)Nc1ccc(OC(F)(F)F)cc1 | -0.74%
83 | COc1ccc(Cl)cc1S(=O)(=O)N1CCN(CC(=O)C(C)(C)C)CC1 | 4.3%
84 | CC1CCCC(C)N1C(=O)COC(=O)c1ccccc1C(=O)c1ccccc1 (configuration not stated) | 0.04%
85 | C[C@@H]1CN([C@H](C)CO)C(=O)CCCn2cc(nn2)CO[C@H]1CN(C)S(=O)(=O)c1ccc(Oc2ccccc2)nc1 | 5.67%
86 | COc1ccc(-c2ccc3[nH]c4c(c3c2)CCN2C[C@H]3[C@H](C)ON(C)[C@H]3C[C@@H]42)cc1 | 6.55%
87 | C[C@@H]1CN([C@@H](C)CO)C(=O)c2cc(Br)cnc2O[C@@H]1CN(C)C(=O)C1CCCCC1 | 2.18%
